# Vif inh: inhibitors of HIV Vif; HEK293T cells, Vif self-association by quenched fluorescence, imaging, 24 h; inhibition, % at 7.49 µM; actives 0.35% (n = 340,000); in the data active means inhibition above about 50%, passing the limit was not always enough
# SMARCA2 act: increases SMARCA2 function in MMTV reporter cells; MG213 cells, MMTV-luciferase reporter, dexamethasone, overnight; activation, % at 9.1 µM; actives 1% (n = 370,000); in the data active means activation above about 7.8%;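 further: 0% = vehicle wells and 100% = reference activator wells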
# NR3A LBD binder: modulators (binders) of human NR3A ligand-binding domain | NR3A LBD differential scanning fluorimetry, Tm shift; 0% = protein alone, 100% = glycine-bound protein | actives 2.5% (n = 340,000) | Tm shift relative to glycine control, % at 25 µM;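 active means melting temperature shift of at least 10% of the positive control shift, at one fixed dose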
# SKN-1 inh: inhibitors of C. elegans SKN-1. C. elegans VP596 Pgst-4::GFP/RFP ratio, acrylamide-induced, 24 h. inhibition, % at 21.8 µM. actives 0.49% (n = 360,000). AID 624304;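 active means interference check ratio from 0.5 to 1.5 plus GFP to RFP signal ratio inhibition reaching or exceeding a fixed threshold, cut at about 30% in these data, passing the limit was not always enough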
# NadD inh: NadD (S. aureus) enzyme inhibition; purified NadD enzyme, colorimetric absorbance read-out; inhibition, % at 20 µM; actives 0.78% (n = 360,000); in the data active means inhibition above about 26%
# esBAF inh: blocks esBAF chromatin remodeling in mouse ES cells | Bmi1-luciferase knock-in reporter, 24 h; 100% = twice the neutral-well signal | reporter increase, % at 12.5 µM | actives 2% (n = 350,000); in the data active means activation above about 40%;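 further: 0% = median of the plate's neutral control wells and 100% = double that signal; a rise in the Bmi1 reporter signal indicates esBAF inhibition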
# SMARCA2 conf: SMARCA2 activation, confirmation screen. shares compounds with SMARCA2 act. MG213 cells, MMTV-luciferase with dexamethasone, luminescence, overnight; MG213 cells expressing E1A, Rb sequestered; DMSO wells 0%, reference activator 100%. activation, % at 9.1 µM. actives 30% (n = 3,500);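 active means activation above its plate's cutoff, the mean activation of tested wells plus 3 SD, cut at about 7.9% in these data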
# GAL4-VP16 Luc: activates GAL4-VP16 luciferase, flagging SMARCA2 activator hits; shares compounds with SMARCA2 act; HEK293 GAL4-VP16 pG5luc reporter, luciferase luminescence; scaled: DMSO wells 0%, SAHA wells 100%; activation, % at 9.1 µM; actives 41% (n = 3,500); AID 686939;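 active means activation above the solvent-only control well mean plus 3 SD, averaged across control plates, cut at about 5.2% in these data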
# * = called active by the depositor; u = inconclusive; x = no result given. Most compounds without a hit are left out; they make up all but 5.2% or so of the library.
SMILES,Vif inh,SMARCA2 act,NR3A LBD binder,SKN-1 inh,NadD inh,esBAF inh,SMARCA2 conf,GAL4-VP16 Luc
COc1ccc(-c2cc(=O)n(-c3nc4ccccc4[nH]3)[nH]2)cc1,-5.1,8.4*,-7.2,-5.4,6.2,24.4,18.1*,3.4
Cc1nnc(N/N=C\c2ccc(-c3cccc(C(=O)O)c3)o2)n1N,4.7,9.1*,-1.1,12.8,0.0,x,2.9,0.5
COC(=O)C(Cc1ccc(O)cc1)N1Cc2ccccc2C1=O (centres undefined),x,9.1*,-0.3,-20.5,-1.6,u,6.0,9.3*
Nc1nc(CN2CCN(Cc3ccccc3)CC2)nc(Nc2ccc3c(c2)OCCO3)n1,-3.6,9.2*,-1.2,-2.3,-2.7,x,26.4*,1.4
CCNC(=S)NNC(=O)c1cc(-c2ccccc2C)nc2ccccc12,-1.9,x,-8.3,18.4,6.0,14.5,x,x
COc1cccc2cc(-c3nc(-c4cccs4)cs3)c(=O)oc12,6.0,8.6*,-5.7,14.3,21.8,x,4.3,11.1*
CCOC(=O)c1c(-c2ccccc2)csc1NC(=O)CCN1C(=O)c2ccccc2C1=O,18.6,-2.4,-0.2,6.1,-9.2,1.2,x,x
Cc1ccccc1Oc1nc2ccccn2c(=O)c1/C=C(\C#N)C(=O)Nc1c(C)n(C)n(-c2ccccc2)c1=O,35.6,-1.1,-5.0,6.1,8.8,x,x,x
Cc1ccc(OCC(=O)Nc2ccc3oc(=O)ccc3c2)cc1,3.6,-2.9,-18.1,-25.0,-8.7,-0.4,x,x
COc1ccc(CC(=O)OCC(=O)N2N=C(c3ccccc3)CC2c2ccc(OC)cc2)cc1 (centres undefined),-4.6,-1.2,-0.7,5.7,-7.0,x,x,x
C[C@@H]1CN([C@H](C)CO)C(=O)c2cc(NC(=O)Cc3ccccc3)ccc2O[C@H]1CN(C)S(=O)(=O)c1ccc(F)cc1,x,x,x,x,x,-0.8,x,x
Fc1ccc(Oc2nc(-c3ccccn3)nc3ccccc23)cc1,9.2,9.0*,0.5,10.9,3.8,x,-4.6,2.7
O=C(Nc1ccc(F)cc1)c1ccc2[nH]c(=O)c(=O)[nH]c2c1,-2.2,8.5*,-1.5,-1.0,-2.4,-5.2,0.3,0.5
CCC(NC(=O)c1cc(COc2cc(C)c(Cl)c(C)c2)on1)c1ccncc1 (centres undefined),-20.0,-4.2,-10.3,-2.6,-6.2,0.5,x,x
Cc1nc(-c2ccc([N+](=O)[O-])cc2)sc1C(=O)O,6.7,9.6*,-0.5,7.7,3.4,16.0,6.2,1.2
CCC(=O)N1C[C@@H](C)[C@H](OC)CN(C)C(=O)c2cc(NC(=O)C3CCOCC3)ccc2OC[C@@H]1C,x,x,x,x,x,1.4,x,x
COc1ccc2c(CC(=O)Nc3ncc(C)s3)coc2c1,5.2,29.4*,-0.4,-12.8,-1.6,x,42.2*,3.6
Cc1ccc(-c2cccc(NC(=O)C3C4C=CC(C4)C3C(=O)O)c2)o1 (centres undefined),-4.3,9.4*,0.8,14.5,-2.3,39.8,0.6,-0.2
CCCNC(=O)N1C[C@H](C)[C@H](OC)CN(C)C(=O)c2ccc(NS(=O)(=O)CC(F)(F)F)cc2OC[C@H]1C,x,x,x,x,x,-4.1,x,x
O=C(N/N=C/c1ccncc1)c1cccc(N/N=C/c2ccncc2)c1,2.2,6.1,9.2,15.5,5.0,x,x,x
Nc1ccc(S(=O)(=O)NC2(C(F)(F)F)NC(=O)N(Cc3ccccc3)C2=O)cc1 (centres undefined),-12.0,8.0*,-3.4,-1.3,-0.4,0.1,-5.3,-0.3
Cc1ccc(/C=C/C(=O)NC2=NCCS2)cc1,7.1,4.0,-0.6,16.3,15.8,x,x,x
CC(=O)Nc1ccc(C(=O)OCCC(C)C)cc1,-0.6,8.9*,1.0,12.2,-1.1,32.2,2.5,3.5
C[C@@H]1CN([C@@H](C)CO)C(=O)c2cc(NC(=O)Nc3cccc4ccccc34)ccc2O[C@H]1CN(C)S(=O)(=O)c1ccc(Cl)cc1,x,x,x,x,x,-1.6,x,x
O=C(NCCCN1CCCC1)c1ccc(CS(=O)(=O)c2ccc(Br)cc2)o1,-2.7,9.5*,-1.8,-6.2,3.2,1.4,-1.3,1.4
SMILES,Vif inh,SMARCA2 act,NR3A LBD binder,SKN-1 inh,NadD inh,esBAF inh,SMARCA2 conf,GAL4-VP16 Luc
COc1ccc(C(=O)N/C(=C/c2cccs2)c2nc3ccccc3[nH]2)cc1OC,-2.8,-0.7,0.4,1.5,8.2,x,x,x
CCCc1nn(C)c(C(=O)Nc2ccc(CC)cc2)c1Cl,-7.5,x,9.9,2.3,-6.3,x,x,x
O=c1cc(-c2ccccc2)oc2cc(O)c(O)c(O)c12,7.9,8.3*,-17.1,1.7,-4.0,-8.2,9.4*,12.6*
COc1ccccc1OCc1cc(C(=O)N(C)CCC2CCCCO2)no1 (centres undefined),0.4,10.5*,-0.9,24.7,0.3,76.3*,5.7,10.9*
O=C(C[C@@H]1CC[C@@H]2[C@H](COC[C@H](O)CN2Cc2cccc(F)c2)O1)NCCc1ccncc1,x,x,x,x,x,3.0,x,x
COc1cccc(NC(=O)N[C@H]2C=C[C@@H](CC(=O)N3CCOCC3)O[C@@H]2CO)c1,x,x,x,x,x,-1.8,x,x
O=C(COC(=O)c1ccc(Cl)nc1)c1ccc2c(c1)OCCO2,-3.1,10.2*,-1.9,2.2,-3.9,x,4.3,3.0
COc1nc(=O)n(C2C=CC(=O)O2)cc1F (centres undefined),0.3,15.5*,x,-1.9,-6.4,x,23.4*,5.7*
CC(=O)Oc1oc(-c2ccccc2)nc1/C=N/c1ccccn1,-2.5,8.1*,2.1,16.0,-3.2,25.1,5.8,8.1*
Cc1ccc(SCc2cn3c(C)csc3n2)cc1,-2.0,10.3*,-7.5,0.8,-2.3,6.6,4.1,8.8*
O=C(Nc1sc2c(c1C(=O)O)CCC2)c1ccco1,15.2,9.1*,3.1,-25.8,-2.9,23.4,2.8,4.2
COc1ccc(C2/C(=C(/O)c3ccc(C)cc3)C(=O)C(=O)N2c2ccccn2)cc1 (centres undefined),-0.3,1.2,-1.1,-3.4,10.0,7.3,x,x
COC(=O)C1=C(C)N(Cc2ccccc2)C(=S)NC1c1cccc(OC)c1 (centres undefined),x,2.7,x,x,x,x,x,x
O=C(c1cccnc1)N1C[C@H]2[C@@H](c3ccccc31)[C@H](CO)N2C(=O)Nc1ccccc1Cl,x,x,x,x,x,-2.6,x,x
O=C(Cn1cnc([N+](=O)[O-])c1)Nc1ccc(F)c(Cl)c1,0.6,-1.7,2.4,-1.6,-6.1,4.2,x,x
Cn1c(-c2nnn(-c3ccc(F)cc3)n2)cc2ccccc21,x,8.8*,x,x,x,x,5.6,8.4*
CNc1cccc(-c2ccc(N3CCN(C)CC3)nc2)n1,9.0,9.1*,x,-18.8,-2.4,17.1,11.7*,7.7*
O=C(Nc1ccc(C(F)(F)F)cc1)N[C@@H]1CC[C@@H](CCn2cc(C3(O)CCCC3)nn2)O[C@H]1CO,x,x,x,x,x,-26.1,x,x
